# Measurements as given in PubChem BioAssay AID1224861 (National Center for Advancing Translational Sciences (NCATS), 2016).
# Records with an inconclusive call do not appear. The source made the active and inactive calls. Calls follow the shape of the dose curve; as a rule, active = well fitted cell-killing curve with a large enough effect; inconclusive = small, poorly fitted or top-dose-only effect, or effect the other way; inactive = flat fitted curve, though single readings scatter.
# Experiment: Compound cytotoxicity measured by an ATP content assay as a counter-screen for lead compounds in human astrocytes
# Conditions: human astrocytes viability, ATP luminescence; series mostly up to 46.1 µM; activity change, negative = cytotoxicity: at the top concentration
# Procedure: National Center for Advancing Translational Sciences [NCATS] Johns Hopkins University School of Medicine Florida State University Assay Overview: Many compounds can cause cytotoxicity at high compound concentrations. […] The compound cytotoxicity may also cause side effects or toxicity in human. Thus, the compound cytotoxicity needs to be measured in each cell type and each compound incubation time - same as these in the compound screening assay. The compound cytotoxicity can be measured by cell viability assays such as the ATP content assay. We use an ATP content assay kit for cell viability measurement. It measures ATP content (level) in human astrocytes using a luminescence readout that is proportional to viable cell numbers. Decrease in the luminescence signal after the compound treatment indicates reduced cell viability and cell death caused by compound treatment.
# Assay Protocol Summary: The medium for astrocytes contains AM basal medium (ScienCell, Cat.# 1801), AGS (ScienCell, Cat.# 1801), 10% FBS, and 1% Pen/Strep. The ATP content assay kit (PerkinElmer, Cat.# 6016731) was used to determine cell viability. The reagent was reconstituted and prepared as described by the manufacturer. Cells were seeded in 384- or 1536-well assay plates and cultured at 37 C with 5% CO2 for 16 to 20 hours. The typical cell seeding density in the 1536-well plate assay is 350 cells/well in 3 ul medium for astrocytes in the tissue cultured treated/PDL coated plates. Compounds were added to cells and incubated for a specific time such as 6, 24, or 72 hours before addition of the reagent mixture of the ATP content assay kit at 1:1 ratio. After incubation at room temperature for 10 minutes, the luminescence intensity in assay plates was measured using a ViewLux plate reader (PerkinElmer). […] The percentage inhibitions of the decreased cell viability by small molecules were then calculated that indicate compound cytotoxicity.
SMILES,"activity change, negative = cytotoxicity",Potency
CC(=O)OC(C)OC(=O)C(C)c1ccc(-c2ccccc2)c(F)c1 (stereo not given),7.3% (inactive),–
O=C(/C=C/c1ccccc1)NCCO,2.38% (inactive),–
CC[C@]1(O)C[C@H]2CN(CCc3c([nH]c4ccccc34)[C@@](C(=O)OC)(c3cc4c(cc3OC)N(C=O)[C@H]3[C@@](O)(C(=O)OC)[C@H](OC(C)=O)[C@]5(CC)C=CCN6CC[C@]43[C@@H]65)C2)C1,-8.84% (inactive),–
CC(C)(C)OC(=O)CN(Cc1ccc(Cl)cc1)Cc1ccc([N+](=O)[O-])s1,-18.4% [at 88.3 µM] (inactive),–
CC(C(=O)O)c1ccc(C(=O)c2ccccc2)s1 (stereo not given),-13.1% (inactive),–
CCCC(=O)OC[C@@H](OC(=O)CCC)[C@@H](OC(=O)CCC)[C@H](Cn1c2nc(=O)[nH]c(=O)c-2nc2cc(C)c(C)cc21)OC(=O)CCC,-3.39% (inactive),–
CC(=O)Oc1cccc2c1C(=O)c1c(OC(C)=O)cc(C(=O)O)cc1C2=O,-14.1% (inactive),–
N#C/C(=C\c1ccc(O)c(O)c1)C(=O)Nc1ccccc1,-1.6% (inactive),–
NC(=O)c1cccc2[nH]c(-c3ccc([C@H]4CCCN4)cc3F)nc12,–,5.48 µM (active)
O=C1NC(=O)C(=Cc2ccc(-c3ccc(F)cc3)o2)S1,-3.28% (inactive),–
[O-][n+]1ccccc1SSc1cccc[n+]1[O-],–,0.112 µM (active)
Cc1ccc(O)c(-n2nc3ccccc3n2)c1,-22.7% (inactive),–
OCc1ccc(-c2ccc(-c3ccc(CO)s3)o2)s1,–,21.8 µM (active)
CC(C)(C)COc1ccc(-n2cc(C(=O)O)cn2)cc1C#N,-0.262% [at 88.3 µM] (inactive),–
O=c1[nH]nc(Sc2ncc([N+](=O)[O-])s2)n1-c1ccc2c(c1)OCCO2,–,1.23 µM (active)
CCC(C(=O)O)c1ccc(N2Cc3ccccc3C2=O)cc1 (stereo not given),-15.4% (inactive),–
CCCCC1C(=O)N(c2ccccc2)N(c2ccc(O)cc2)C1=O (stereo not given),-16.9% (inactive),–
O=C(c1ccccc1)c1ccc2n1CCC2C(=O)O (stereo not given),14.5% (inactive),–
Cc1cccc(/C=C/c2ccccc2)n1,-12.8% (inactive),–
O=C1c2ccccc2C(=O)c2c1ccc(O)c2O,-2.34% (inactive),–

SMILES,"activity change, negative = cytotoxicity",Potency
CN1CC(=O)N/C1=N/C(=O)Nc1cccc(Cl)c1,10.6% (inactive),–
CCCS(=O)c1ccc2nc(NC(=O)OC)[nH]c2c1 (stereo not given),-0.17% (inactive),–
C[C@H](NC(=O)C(=O)Nc1ccccc1C(C)(C)C)C(=O)N[C@@H](CC(=O)O)C(=O)COc1c(F)c(F)cc(F)c1F,-9.95% (inactive),–
CCOC1OC(=O)C[C@H]1NC(=O)[C@@H]1CCCN1C(=O)[C@@H](NC(=O)c1ccc(N)c(Cl)c1)C(C)(C)C (stereo not given in full),8.7% (inactive),–
CC1(C)OC2=C(C(=O)c3ccccc3C2=O)[C@H](NCc2ccccc2)[C@H]1O,–,8.91 µM (active)
Cc1csc(NC(=O)c2sc3nc4c(c(C(F)(F)F)c3c2N)CCC4)n1,–,3.46 µM (active)
CO[C@H]1C(=O)[C@]2(C)[C@@H](OC)C[C@H]3OC[C@@]3(OC(C)=O)[C@H]2[C@H](OC(=O)c2ccccc2)[C@]2(O)C[C@H](OC(=O)[C@H](O)[C@@H](NC(=O)OC(C)(C)C)c3ccccc3)C(C)=C1C2(C)C,-18.2% (inactive),–
O=C(Nc1ccc([N+](=O)[O-])cc1Cl)c1cc(Cl)ccc1O,–,1.09 µM (active)
CC[C@@]1(O)C[C@H](O[C@H]2C[C@H](N(C)C)[C@H](O[C@H]3C[C@H](O)[C@H](O[C@H]4CCC(=O)[C@H](C)O4)[C@H](C)O3)[C@H](C)O2)c2c(cc3c(c2O)C(=O)c2c(O)cccc2C3=O)[C@@H]1C(=O)OC,-27.8% (inactive),–
O=C(C=CC=Cc1ccc2c(c1)OCO2)N1CCCCC1,-18.9% (inactive),–
Nc1ccc(O)c(C(=O)O)c1,-2.4% (inactive),–
CC1=C(CO)C(=O)O[C@@H]([C@@H](C)[C@H]2CC[C@H]3[C@@H]4C[C@H]5O[C@]56[C@@H](O)C=CC(=O)[C@]6(C)[C@@H]4CC[C@]23C)C1,14.6% (inactive),–
Cc1oncc1C(=O)Nc1ccc(C(F)(F)F)cc1,-12.6% (inactive),–
CN(C)c1ccc(N=NS(=O)(=O)O)cc1,-26.6% [at 88.3 µM] (inactive),–
CC(C(=O)O)c1ccc2c(c1)[nH]c1ccc(Cl)cc12 (stereo not given),5.69% (inactive),–
O=C(O)CCC(=O)c1ccc(-c2ccccc2)cc1,4.23% (inactive),–
CCCCCCCC/C=C/C(=O)O,11.4% (inactive),–
COc1ccc(-c2cc(=S)ss2)cc1,-17.3% (inactive),–
O=C1C[C@@H](c2ccc(O)cc2)Oc2cc(O)cc(O)c21,3.17% (inactive),–
C[C@@H]1CCN(C(=O)CC#N)C[C@H]1N(C)c1ncnc2[nH]ccc12,0.0793% (inactive),–
